Data on 33 molecules can be found in PubChem BioAssay (NCATS).

SMILES strings stand for the structures. Inconclusive results are not listed. The source made the active and inactive calls. Calls follow the shape of the dose curve; as a rule, active = well fitted cell-killing curve with a large enough effect; inconclusive = small, poorly fitted or top-dose-only effect, or effect the other way; inactive = flat fitted curve, though single readings scatter. Where a SMILES comes first, the peptide text is derived from it. [ ]: non-standard residue; d: D form. Ala(indol-2-yl) = N[C@@H](Cc1cc2ccccc2[nH]1)C(=O)O; Aib = CC(C)(N)C(=O)O
% is scaled to controls: 0 for no effect and ±100 for the full control effect; potency is read from the fitted curve at half-maximal effect.

The subject of this assay is Tov-21-G. The experiment in a line: Primary qHTS to identify gynecologic anti-cancer compounds using libraries of approved drugs and bioactive compounds (AID 1345084). Also: nearly all actives have a fitted effect of over 55% in size. The following applies: Gynecologic cancer cell panel viability, ATPlite luminescence, 48 h; series mostly up to 57.5 µM. In short, it runs like this:
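Five-concentration response, 48 h; readout is ATP-driven luciferase luminescence.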
For `O=C(OC[C@H]1O[C@@H](Oc2ccc(O)cc2CO)[C@H](O)[C@@H](O)[C@@H]1O)c1ccccc1`, the Potency result is “inactive”.

In the case of `CC(=O)O[C@@H]1[C@@H](O)[C@H]2O[C@@H]3C=C(C)[C@@H](O)C[C@]3(CO)[C@]1(C)[C@]21CO1`, the Potency was 4470 nM (active).

As to `CC(C)(NC(=O)[C@@H](N)Cc1ccc(O)cc1)C(=O)N[C@@H](Cc1cc2ccccc2[nH]1)C(=O)N[C@@H](Cc1ccccc1)C(=O)O` (H-Y[Aib][Ala(indol-2-yl)]F-OH), the activity change, negative = cytotoxicity is 16.4% [at 11.6 µM] (inactive).

Consider `COc1ccc2c3c([nH]c2c1)C(C=C(C)C)N1C(=O)C2CCCN2C(=O)C1C3` (stereo not drawn), for which the Potency result was “inactive”.

Consider `C[C@@H]1C[C@@H](O)[C@]2(O)O[C@@H]3C[C@@]4(C=O)C(CC[C@@H]5C4CC[C@]4(C)[C@@](O)(C6=CC(=O)OC6)CC[C@]54O)C[C@H]3OC2O1` (stereo partly drawn), for which the Potency was 1780 nM (active).

For `CC(=O)OC[C@]12C[C@H](OC(=O)CC(C)C)C(C)=C[C@H]1O[C@@H]1[C@H](O)[C@@H](OC(C)=O)[C@@]2(C)[C@@]12CO2`, the Potency is 224 nM (active).

Take `CC[C@H](C)[C@H](NC(=O)[C@H]1CCCCN1C)C(=O)N(COC(=O)CC(C)C)[C@H](C[C@@H](OC(C)=O)c1nc(C(=O)N[C@@H](Cc2ccc(O)cc2)C[C@H](C)C(=O)O)cs1)C(C)C`: the Potency was 5.2 nM (active).

In the case of `CC1=C[C@H]2O[C@@H]3C[C@H]4OC(=O)/C=C/C=C/C(=O)OCC/C(C)=C/C(=O)OC[C@@]2(CC1)[C@]4(C)[C@]31CO1`, the Potency was 89.1 nM (active).

As to `CC(=O)OC[C@]12C[C@H](OC(=O)CC(C)C)C(C)=C[C@H]1O[C@@H]1[C@H](O)[C@@H](O)[C@@]2(C)[C@]12CO2`, the Potency is 355 nM (active).

Turning to `CC(=O)OC[C@]12C[C@H](OC(=O)CC(C)C)C(C)=C[C@H]1O[C@@H]1[C@H](O)C[C@@]2(C)[C@]12CO2`, the Potency was 4470 nM (active).

As for `COC1CC(O[C@H]2CC[C@]3(C)C4CC[C@]5(C)[C@@H](C6=CC(=O)OC6)[C@@H](OC(C)=O)C[C@]5(O)C4CC[C@@H]3C2)OC(C)C1O[C@@H]1O[C@H](CO)[C@@H](O)[C@H](O)[C@H]1O` (stereo partly drawn), the Potency was 562 nM (active).

Consider `Cc1c(Cl)c(OCC(=O)N2CCN(C)CC2)nc2sc(C(=O)NC3CC3)c(N)c12`, for which the Potency entry was “inactive”.

Regarding `CO[C@H]1[C@H](O)[C@H](O[C@H]2CC[C@]3(C=O)C4CC[C@]5(C)[C@H](C6=CC(=O)OC6)CC[C@]5(O)C4CC[C@@H]3C2)O[C@@H](C)[C@@H]1O` (stereo partly drawn), the Potency is 31.6 nM (active).

Regarding `C[C@H]1O[C@@H](O[C@H]2CC[C@]3(C=O)C4CC[C@]5(C)[C@@H](C6=CC(=O)OC6)CC[C@]5(O)[C@@H]4CC[C@]3(O)C2)C[C@@H](O)[C@@H]1O` (stereo partly drawn), the Potency is 126 nM (active).

For `COC1CC(O[C@H]2CC[C@]3(C=O)C4CC[C@]5(C)[C@@H](C6=CC(=O)OC6)CC[C@]5(O)[C@@H]4CC[C@@H]3C2)OC(C)C1O[C@@H]1O[C@H](CO)[C@@H](O[C@@H]2O[C@H](CO)[C@@H](O)[C@H](O)[C@H]2O)[C@H](O)[C@H]1O` (stereo partly drawn), the Potency was 224 nM (active).

As to `C[C@]12CC[C@H](O)C[C@H]1CC[C@@H]1[C@@H]2[C@H](O)C[C@]2(C)[C@@H](c3ccc(=O)oc3)CC[C@]12O`, the Potency was 100 nM (active).

For the molecule `C[C@H]1O[C@@H](O[C@H]2CC[C@]3(CO)C4CC[C@]5(C)[C@@H](C6=CC(=O)OC6)CC[C@]5(O)[C@@H]4CC[C@H]3C2)[C@H](O)[C@H](O)[C@@H]1O[C@@H]1O[C@H](CO)[C@@H](O)[C@H](O)[C@H]1O` (stereo partly drawn), the Potency is 2820 nM (active).

In the case of `CC1=C[C@H]2O[C@@H]3[C@H](O)[C@@H](O)[C@](C)([C@@]2(CO)C[C@@H]1O)[C@]31CO1`, the Potency was 10000 nM (active).

Consider `C[C@H]1O[C@@H](n2cnc3c(N)ncnc32)C[C@@H]1O`, for which the Potency entry is “inactive”.

On to `OCc1nnc2n1-c1ccc(Cl)cc1C(c1ccccc1Cl)=NC2`, for which the Potency result was “inactive”.

With `CC[C@H]1C2CC3[C@@H]4N(C)c5ccccc5[C@]45C[C@@H]([C@H]2[C@H]5O)N3[C@@H]1O`, the Potency result was “inactive”.

For `CO[C@@H]1C[C@H](O[C@H]2CC[C@@]3(C)C(CCC4C3CC[C@]3(C)[C@@H](C5=CC(=O)OC5)[C@@H](OC(C)=O)CC43O)C2)O[C@H](C)[C@@H]1O[C@H]1O[C@H](CO[C@@H]2O[C@H](CO)[C@@H](O)[C@H](O)[C@H]2O)[C@@H](O)[C@H](O)[C@H]1O` (stereo partly drawn), the Potency was 794 nM (active).

Take `CC[C@@]1(O)C(=O)OCc2c1cc1n(c2=O)Cc2cc3c(OC)cccc3nc2-1`: the Potency was 5620 nM (active).

On to `CC1=CC2OC3[C@H](O)C[C@@](C)([C@]34CO4)[C@@]2(CO)[C@H](O)C1=O` (stereo partly drawn), for which the Potency was 14100 nM (active).

Take `CC(=O)O[C@H]1CC[C@@]2(CI)C(=CC[C@@H]3[C@@H]2CC[C@]2(C)C(=O)CC[C@@H]32)C1`: the Potency result was “inactive”.

As for `C=C1[C@@H](C)[C@H]2[C@H](Cc3ccccc3)NC(=O)[C@]23OC(=O)/C=C/C(=O)CCC[C@@H](C)C/C=C/[C@H]3[C@@H]1O`, the Potency is 15800 nM (active).

In the case of `CN(C)c1cc2c(cc1Sc1nc3c(N)nccc3n1CCNCC(C)(C)C)OCO2`, the Potency is 1410 nM (active).

On to `CC(C)(C)[C@]1(O)C[C@@H]2OC(=O)C[C@@]23C(=O)O[C@@H]2OC(=O)[C@@H](O)[C@]213`, for which the Potency entry is “inactive”.

Turning to `N#CC(O[C@@H]1O[C@H](CO)[C@@H](O)[C@H](O)[C@H]1O)c1ccccc1` (stereo partly drawn), the Potency entry was “inactive”.

For `COC1CC(O[C@H]2CC[C@]3(C)C4CC[C@]5(C)[C@@H](C6=CC(=O)OC6)[C@@H](OC(C)=O)C[C@]5(O)C4CC[C@@H]3C2)OC(C)C1O` (stereo partly drawn), the Potency is 708 nM (active).

For `CC(=O)O[C@H]1CN2CCC1CC2`, the Potency entry was “inactive”.

As to `CC(=O)OC[C@]12C[C@H](O)C(C)=C[C@H]1O[C@@H]1[C@H](O)[C@@H](OC(C)=O)[C@@]2(C)[C@]12CO2`, the Potency is 178 nM (active).

As to `CC[C@@H]1C[C@H]2CC[C@H](O2)[C@H](C)C(=O)O[C@@H](C)C[C@@H]2CC[C@@H](O2)[C@@H](C)C(=O)O[C@H](CC)C[C@H]2CC[C@H](O2)[C@H](C)C(=O)O[C@@H](C)C[C@@H]2CC[C@@H](O2)[C@@H](C)C(=O)O1`, the Potency is 794 nM (active).
